Test results published in article PMC7826789 (International Journal of Molecular Sciences, 2021).

Key:
Conditions in all cases: Compound Concentration (nM):1000
[1] = test system: T1, JNK1
T1 construct: gene MAPK8

[2] = test system: T2, JNK2
T2 construct: gene MAPK9

[3] = test system: T3, JNK3
T3 construct: gene MAPK10

[4] = test system: KIT(A829P)
[5] = test system: KIT(D816H)
[6] = test system: KIT(D816V)
[7] = test system: KIT(L576P)
[8] = test system: KIT(V559D)
[9] = test system: KIT(V559D,T670I)
[10] = test system: KIT(V559D,V654A)
[11] = test system: KIT-autoinhibited
[12] = test system: KIT
[13] = test system: LATS1
[14] = test system: LATS2
[15] = test system: LCK
[16] = test system: LIMK1
[17] = test system: LIMK2
[18] = test system: T4, LKB1
T4 construct: gene STK11

[19] = test system: T5, LOK
T5 construct: gene STK10

[20] = test system: LRRK2(G2019S)
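Further: KINOMEscan scanMAX binding as percent activity remaining versus control; lower means stronger binding.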

Row | SMILES | Percent Control [1] [%] | Percent Control [2] [%] | Percent Control [3] [%] | Percent Control [4] [%] | Percent Control [5] [%] | Percent Control [6] [%] | Percent Control [7] [%] | Percent Control [8] [%] | Percent Control [9] [%] | Percent Control [10] [%] | Percent Control [11] [%] | Percent Control [12] [%] | Percent Control [13] [%] | Percent Control [14] [%] | Percent Control [15] [%] | Percent Control [16] [%] | Percent Control [17] [%] | Percent Control [18] [%] | Percent Control [19] [%] | Percent Control [20] [%]
1 | C/C(Nc1ccc(S(N)(=O)=O)cc1)=C1/C(=O)Nc2ccccc21 [GW335962X] | 32 | 31 | 30 | 76 | 73 | 92 | 90 | 100 | 80 | 87 | 28 | 99 | 100 | 83 | 91 | 100 | 94 | 86 | 79 | 47
2 | CC1=C(C(=O)Nc2ccc3[nH]ncc3c2)C(c2ccc3ccccc3c2)CC(=O)N1 (stereo not drawn) [GSK270822A] | 78 | 80 | 82 | 55 | 70 | 78 | 71 | 72 | 84 | 98 | 100 | 80 | 66 | 7 | 33 | 100 | 88 | 100 | 100 | 77
3 | NS(=O)(=O)c1ccc(N/N=C2\C(=O)Nc3ccc(C(=O)NCCc4c[nH]cn4)cc32)cc1 [GW300660X] | 61 | 89 | 96 | 85 | 41 | 94 | 100 | 100 | 100 | 100 | 93 | 100 | 100 | 100 | 100 | 100 | 100 | 100 | 100 | 71
4 | CN1CCN(C(=O)c2ccc(NC(=O)Nc3ccc(N(C)c4ccnc(Nc5ccc(CS(C)(=O)=O)cc5)n4)cc3)cc2)CC1.Cl [GW830263A] | 5.5 | 19 | 8.6 | 0 | 27 | 23 | 0 | 0 | 0.1 | 9.1 | 35 | 0 | 68 | 59 | 85 | 61 | 43 | 76 | 0.4 | 71
5 | NS(=O)(=O)c1ccc(Nc2ncc(-c3ccccc3)o2)cc1 [GW572399X] | 64 | 100 | 99 | 92 | 100 | 100 | 37 | 26 | 92 | 100 | 31 | 30 | 100 | 100 | 100 | 100 | 100 | 87 | 100 | 78
6 | COc1cc(/C=N/Nc2ncnc3[nH]ncc23)ccc1O [GW578748X] | 40 | 49 | 37 | 36 | 26 | 22 | 51 | 44 | 100 | 52 | 57 | 56 | 100 | 52 | 42 | 100 | 100 | 100 | 100 | 49
7 | COc1cc2ncn(-c3cc(O[C@H](C)c4ccccc4Cl)c(C(N)=O)s3)c2cc1OC [GSK237701A] | 88 | 79 | 81 | 11 | 14 | 14 | 34 | 33 | 12 | 81 | 100 | 49 | 99 | 86 | 52 | 100 | 54 | 75 | 0.3 | 69
8 | Cc1cc(O)cc(C)c1/C=C/c1cncc(C(N)=O)c1 [GW435821X] | 84 | 100 | 100 | 92 | 65 | 90 | 4.4 | 1 | 100 | 95 | 77 | 2.1 | 100 | 96 | 25 | 100 | 100 | 100 | 100 | 74
9 | CN(C)CCNC(=O)Nc1ccc(N(C)c2ccnc(Nc3ccc(CS(C)(=O)=O)cc3)n2)cc1.Cl [GW830900A] | 43 | 65 | 55 | 31 | 45 | 52 | 0 | 0 | 14 | 72 | 59 | 0.1 | 92 | 88 | 93 | 85 | 100 | 83 | 14 | 76
10 | NS(=O)(=O)c1ccc(N/N=C2\C(=O)Nc3ccc(C(=O)NCc4ccncc4)cc32)cc1 [GW300657X] | 55 | 40 | 38 | 47 | 14 | 61 | 83 | 87 | 89 | 100 | 99 | 87 | 100 | 67 | 100 | 100 | 90 | 100 | 100 | 89
11 | COc1cccc(-n2ncc3c(N/N=C/c4ccncc4)ncnc32)c1 [GW784752X] | 99 | 83 | 96 | 100 | 46 | 100 | 84 | 89 | 38 | 100 | 100 | 91 | 100 | 100 | 35 | 99 | 100 | 100 | 100 | 96
12 | COc1ccc2cc(-c3c(-c4ccncc4)nc(-c4ccc(S(C)(=O)=O)cc4C)n3C)ccc2c1 [SB-633825] | 73 | 24 | 20 | 52 | 46 | 74 | 77 | 65 | 88 | 89 | 91 | 74 | 67 | 70 | 54 | 74 | 29 | 100 | 1.3 | 90
13 | COc1ccc2[nH]c3c4[nH]c5ccc(OC)cc5c4c4c(c3c2c1)C(=O)NC4=O [GW296115X] | 82 | 55 | 31 | 15 | 6.6 | 1.7 | 8.2 | 9 | 49 | 66 | 72 | 24 | 100 | 43 | 85 | 91 | 81 | 99 | 88 | 2.6
14 | Cl.O=C(O[C@H]1CN[C@H](C#Cc2cc3ncnc(Nc4ccc5c(cnn5Cc5ccccc5)c4)c3s2)C1)N1CCOCC1 [GSK200398A] | 90 | 91 | 88 | 100 | 69 | 100 | 100 | 100 | 87 | 100 | 96 | 100 | 100 | 100 | 81 | 100 | 100 | 100 | 63 | 84
15 | CN(C)c1cc2c(Nc3ccc4c(cnn4Cc4ccccc4)c3)ncnc2cn1 [GW282974X] | 87 | 92 | 82 | 70 | 62 | 90 | 100 | 100 | 96 | 100 | 100 | 100 | 100 | 65 | 77 | 100 | – | 100 | 20 | 93
16 | COC(=O)Nc1nc2ccc(Oc3ccc(NC(=O)Nc4cc(C(F)(F)F)ccc4F)cc3)cc2s1.Cl [GW693917A] | 87 | 60 | 79 | 1.9 | 39 | 61 | 0 | 0.2 | 2.5 | 20 | 87 | 0.5 | 100 | 80 | 2.2 | 43 | 62 | 100 | 0.6 | 74
17 | Cl.c1ccc(Cc2nc3ccc(Nc4ncnc5ccccc45)cc3[nH]2)cc1 [GR269666A] | 91 | 100 | 100 | 100 | 100 | 100 | 100 | 91 | 100 | 85 | 100 | 94 | 100 | 100 | 88 | 100 | 100 | 100 | 100 | 100
18 | O=C1Nc2ccc(C(=O)c3ccco3)cc2C1=Cc1cc(Cl)c(O)c(Cl)c1 [GW406108X] | 64 | 70 | 64 | 83 | 69 | 81 | 38 | 52 | 78 | 100 | 82 | 62 | 100 | 92 | 89 | 100 | 100 | 100 | 94 | 6.9
19 | COc1ccccc1-c1cc(/C=C2\C(=O)Nc3ncc(Br)cc32)cc(Br)c1O [GW442130X] | 52 | 43 | 30 | 100 | 100 | 100 | 76 | 65 | 100 | 62 | 100 | 70 | 100 | 100 | 100 | 100 | 100 | 73 | 100 | 93
20 | CC1=C(C(=O)Nc2ccc3[nH]ncc3c2)C(c2ccc(Cl)c(Cl)c2)CC(=O)N1 (stereo not drawn) [GSK299115A] | 84 | 73 | 77 | 79 | 78 | 94 | 100 | 100 | 94 | 100 | 100 | 100 | 60 | 1.5 | 80 | 94 | 63 | 100 | 71 | 100
